Measurements as given in PubChem BioAssay (NCATS).
Results filed as inconclusive are left out. Active and inactive are the calls of the source. Calls come from the whole dose curve; as a rule, active = well fitted curve in the direction sought with a large enough effect; inconclusive = small, poorly fitted or top-dose-only effect, or another doubt; inactive = no such curve, though single readings can be large; an effect the other way counts as inactive or inconclusive.

Columns and labels:
[1] = Quantitative High-Throughput drug screen in 47 multiple myeloma cell lines against the NCATS MIPE library collection: KMM1_JCRB cell viability assay (AID 1918960); note: nearly all actives have a fitted effect of over 30% in size
Outline: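 Luminescence from CellTiter-Glo, taken after 5 min at room temperature, reports cellular ATP as viability. Cells (500 per well) had been treated 48 h at 37 °C with MIPE 4.0 compounds, scaled between DMSO and medium-only controls.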

[2] = Quantitative High-Throughput drug screen in 47 multiple myeloma cell lines against the NCATS MIPE library collection: KHM11_PLB cell viability assay (AID 1918962); note: nearly all actives have a fitted effect of over 35% in size
Outline: (§1)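 Inhibition of cell viability is measured here. Each line was plated at 500 cells per well, treated with MIPE 4.0 drugs, kept 48 hours at 37C, then assayed for ATP content by CellTiter-Glo luminescence.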

[3] = Quantitative High-Throughput drug screen in 47 multiple myeloma cell lines against the NCATS MIPE library collection: JIM3_ECACC cell viability assay (AID 1918963; note: nearly all actives have a fitted effect of over 35% in size)
Outline: as §1

[4] = Quantitative High-Throughput drug screen in 47 multiple myeloma cell lines against the NCATS MIPE library collection: INA6_PLB cell viability assay (AID 1918965; note: nearly all actives have a fitted effect of over 55% in size)
Outline: (§2)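 qHTS of the MIPE 4.0 collection: 500 myeloma cells/well, 48 h drug exposure at 37C in 5% CO2, then CellTiter-Glo for 5 min at room temperature before luminescence reading.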

[5] = Quantitative High-Throughput drug screen in 47 multiple myeloma cell lines against the NCATS MIPE library collection: H1112_PLB cell viability assay (AID 1918967; note: nearly all actives have a fitted effect of over 30% in size)
Outline: (§3)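 Steps: seed 500 cells per well; pin-transfer MIPE 4.0 library; incubate 48 h at 37C, 5% CO2, humidified; add CellTiter-Glo, 5 min room temperature; read luminescence.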

[6] = Quantitative High-Throughput drug screen in 47 multiple myeloma cell lines against the NCATS MIPE library collection: KMS26_JCRB cell viability assay (AID 1918975); note: nearly all actives have a fitted effect of over 45% in size
Outline: (§4)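 We plated 500 myeloma cells per well, pinned in MIPE 4.0 compounds, and incubated for 48 hours at 37C. ATP was then quantified with CellTiter-Glo, with DMSO and media-only wells defining 100% and 0%.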

[7] = Quantitative High-Throughput drug screen in 47 multiple myeloma cell lines against the NCATS MIPE library collection: MOLP8_DSMZ cell viability assay (AID 1918977); note: nearly all actives have a fitted effect of over 45% in size
Outline: (§5)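 Viability after 48 h drug exposure was measured as ATP-dependent luminescence. Cells, 500 per well, sat at 37 °C under 5% CO2; DMSO wells set 100%, media-only wells 0%.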

[8] = Quantitative High-Throughput drug screen in 47 multiple myeloma cell lines against the NCATS MIPE library collection: NCIH929_DSMZ cell viability assay (AID 1918978); note: nearly all actives have a fitted effect of over 35% in size
Outline: as §5

[9] = Quantitative High-Throughput drug screen in 47 multiple myeloma cell lines against the NCATS MIPE library collection: OCIMY1_PLB cell viability assay (AID 1918979); note: nearly all actives have a fitted effect of over 35% in size
Outline: as §5

[10] = Quantitative High-Throughput drug screen in 47 multiple myeloma cell lines against the NCATS MIPE library collection: JIM1_ECACC cell viability assay (AID 1918964)
Outline: as §3

[11] = Quantitative High-Throughput drug screen in 47 multiple myeloma cell lines against the NCATS MIPE library collection: JJN3_DSMZ cell viability assay (AID 1918966; note: nearly all actives have a fitted effect of over 50% in size)
Outline: as §3

[12] = Quantitative High-Throughput drug screen in 47 multiple myeloma cell lines against the NCATS MIPE library collection: Karpas25_ECACC cell viability assay (AID 1918968; note: nearly all actives have a fitted effect of over 35% in size)
Outline: as §3

[13] = Quantitative High-Throughput drug screen in 47 multiple myeloma cell lines against the NCATS MIPE library collection: KMS27_JCRB cell viability assay (AID 1918970); details: KMS27 myeloma cells, CellTiter-Glo ATP viability, 48 h; viability (% of DMSO): at 45.8 µM (top of the series); note: nearly all actives have a fitted effect of over 30% in size
Outline: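 Myeloma cells (500 per well) were exposed to MIPE 4.0 compounds for 48 h at 37 °C, 5% CO2; viability was read as ATP luminescence with CellTiter-Glo, normalized to DMSO-only (100%) and media-only (0%) wells.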

[14] = Quantitative High-Throughput drug screen in 47 multiple myeloma cell lines against the NCATS MIPE library collection: KMS12PE_JCRB cell viability assay (AID 1918972); note: nearly all actives have a fitted effect of over 30% in size
Outline: as §2

[15] = Quantitative High-Throughput drug screen in 47 multiple myeloma cell lines against the NCATS MIPE library collection: MMM1_PLB cell viability assay (AID 1918976); note: nearly all actives have a fitted effect of over 35% in size
Outline: as §5

[16] = Quantitative High-Throughput drug screen in 47 multiple myeloma cell lines against the NCATS MIPE library collection: KMS20_JCRB cell viability assay (AID 1918973); note: nearly all actives have a fitted effect of over 45% in size
Outline: as §3

[17] = Quantitative High-Throughput drug screen in 47 multiple myeloma cell lines against the NCATS MIPE library collection: MM1S_ATCC cell viability assay (AID 1918980); note: nearly all actives have a fitted effect of over 45% in size
Outline: as §5

[18] = Quantitative High-Throughput drug screen in 47 multiple myeloma cell lines against the NCATS MIPE library collection: KMS12BM_JCRB cell viability assay (AID 1918971); note: nearly all actives have a fitted effect of over 35% in size
Outline: as §4

[19] = Quantitative High-Throughput drug screen in 47 multiple myeloma cell lines against the NCATS MIPE library collection: KMS21BM_JCRB cell viability assay (AID 1918974); details: ATP luminescence, 48 h; viability: at 45.8 µM (top of the series)
Outline: as §3

Measured: Potency
Potency is the fitted concentration of half-maximal effect.

CC1=C(C(=O)Nc2cc3cn[nH]c3cc2F)C(c2ccc(C(F)(F)F)cc2)CC(=O)N1 (stereo not given)
active: [4] 18.7 µM
inactive: [1] | [2] | [3] | [5] | [6] | [7] | [8] | [9]

C=C[C@@H]1CN2CCC1C[C@@H]2C(O)c1ccnc2ccc(OC)cc12 (stereo not given in full)
inactive: [1] | [2] | [3] | [10] | [5] | [13] | [14] | [8] | [9]
active: [11] 16.6 µM | [12] 1.66 µM | [15] 11.8 µM

CCCCC(F)(F)[C@@]1(O)CC[C@H]2[C@H](CC(=O)[C@@H]2CCCCCCC(=O)O)O1
inactive: [1] | [2] | [3] | [4] | [5] | [14] | [8] | [9]
active: [16] 0.418 µM

CC[C@H]1OC(=O)[C@H](C)[C@@H](O[C@H]2C[C@@](C)(OC)[C@@H](O)[C@H](C)O2)[C@H](C)[C@@H](O[C@@H]2O[C@H](C)C[C@H](N(C)C)[C@H]2O)[C@](C)(O)C[C@H](C)C(=NOCOCCOC)[C@H](C)[C@@H](O)[C@]1(C)O
active: [11] 13.2 µM | [17] 20.9 µM
inactive: [1] | [2] | [3] | [10] | [5] | [12] | [13] | [14] | [16] | [8] | [9]

CN(C)c1nc(Cc2ccc(NC(=O)c3ccc(C(F)(F)F)cc3)cc2)nc(N(C)C)c1CC(=O)O
inactive: [1] | [2] | [3] | [10] | [4] | [5] | [13] | [18] | [14] | [6] | [8]
active: [12] 10.5 µM | [17] 2.96 µM

O=C(c1ccc(C=Cc2n[nH]c3ccccc23)cc1)N1CCNCC1
active: [1] 5.26 µM | [2] 0.833 µM | [3] 2.64 µM | [10] 3.72 µM | [4] 3.32 µM | [11] 18.7 µM | [12] 3.72 µM | [16] 1.87 µM | [19] 0.59 µM | [6] 16.6 µM | [15] 5.26 µM | [7] 16.6 µM | [8] 2.35 µM | [17] 16.6 µM

CN1CCN2c3ncccc3Cc3ccccc3C2C1 (stereo not given)
active: [13] 1.05 µM
inactive: [1] | [2] | [3] | [4] | [5] | [14] | [16] | [6] | [8] | [9]

CCC(=C(CC)c1ccc(O)cc1)c1ccc(O)cc1
active: [1] 18.7 µM | [10] 16.6 µM | [11] 9.35 µM | [5] 18.7 µM | [18] 13.2 µM | [14] 13.2 µM | [8] 16.6 µM | [17] 14.8 µM
inactive: [2] | [3] | [16]

CN1CCN(c2cccc(Nc3nc4c(-c5ccc(S(C)(=O)=O)cc5)cccn4n3)c2)CC1
inactive: [12]
active: [1] 1.66 µM | [2] 2.35 µM | [3] 2.96 µM | [10] 0.662 µM | [4] 0.59 µM | [5] 2.35 µM | [13] 1.32 µM | [18] 9.35 µM | [14] 0.833 µM | [19] 3.32 µM | [6] 20.9 µM | [15] 16.6 µM | [7] 9.35 µM | [8] 2.64 µM

C=C1c2cccc(O)c2C(O)=C2C(=O)[C@@]3(O)C(O)=C(C(N)=O)C(=O)[C@@H](N(C)C)[C@@H]3[C@@H](O)[C@H]12
active: [3] 16.6 µM | [4] 13.2 µM | [5] 11.8 µM | [6] 4.69 µM
inactive: [1] | [2] | [13] | [8] | [9]

CC[C@@H]([C@H](C)O)n1ncn(-c2ccc(N3CCN(c4ccc(OCC5CO[C@@](Cn6cncn6)(c6ccc(F)cc6F)C5)cc4)CC3)cc2)c1=O (stereo not given in full)
inactive: [2] | [16] | [17]
active: [1] 5.9 µM | [3] 5.26 µM | [4] 10.5 µM | [11] 4.18 µM | [12] 6.62 µM | [18] 16.6 µM | [15] 16.6 µM

Fc1ccc(CNc2ncnc3ccc(F)cc23)cc1
active: [1] 4.18 µM | [2] 8.33 µM | [3] 11.8 µM | [4] 8.33 µM | [5] 13.2 µM | [12] 3.72 µM | [18] 3.72 µM | [15] 4.18 µM | [8] 16.6 µM | [9] 14.8 µM | [17] 14.8 µM
inactive: [6]

CCN1CCC(n2cc(CNc3cc(Cl)c4ncc(C#N)c(Nc5ccc(F)c(Cl)c5)c4c3)nn2)CC1
active: [2] 16.6 µM | [3] 14.8 µM | [4] 20.9 µM | [11] 20.9 µM | [12] 18.7 µM | [18] 9.35 µM | [16] 16.6 µM | [6] 8.33 µM | [15] 14.8 µM | [8] 20.9 µM | [17] 16.6 µM
inactive: [1]
